# Source: PubChem BioAssay (EPA / NIEHS)
# Activity calls are given as the source filed them. The calls were made as follows: active = hit-call score of the fitted dose curve at least 0.9, where 1 is the maximum; inactive = score below 0.9.
# Assays:
# [1] = ATG_CRE_CIS: Attagene CIS-FACTORIAL HepG2 Assay for human cAMP Responsive Element (CRE) binding protein 3 (AID 2282926); details: HepG2 CRE cis-reporter, Attagene multiplexed mRNA; actives raise or lower the signal
# Method in brief: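 Assay format: transient reporter transfection of HepG2, 24 h treatment, total RNA isolation with DNase I step. Reporter abundance read by fluorescence after PCR and capillary separation; DMSO-normalised gain or loss fitting.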
# [2] = target: CCAAT/enhancer-binding protein beta (Homo sapiens) (UniProt P17676); assay: ATG_C_EBP_CIS: Attagene CIS-FACTORIAL HepG2 Assay for human CCAAT/Enhancer Binding Protein (C/EBP) beta (AID 2282927); details: HepG2 Attagene cis-factorial transcription factor reporter; actives raise or lower the signal
# Method in brief: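 HepG2 transiently transfected with multiplexed reporter units under cis-regulatory promoters reporting endogenous C/EBPb activity. After 24 h exposure, reporter mRNA assayed by RT-PCR, fluorescent labelling, HpaI digestion and capillary electrophoresis; bidirectional fitting versus DMSO.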
# [3] = ATG_CMV_CIS: Attagene CIS-FACTORIAL HepG2 Assay for human CMV (Internal Marker) (AID 2282928); details: HepG2 CMV promoter reporter, transcription factor profiling; actives raise or lower the signal;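 also: endpoint acts as a background internal control marker rather than a target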
# Method in brief: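 Readout: fluorescent reporter cDNA fragments separated by capillary electrophoresis after RT-PCR and HpaI cut. Cells: HepG2 carrying transfected cis-promoter reporter constructs, dosed 24 h. Endpoint serves as background internal-marker control, fit bidirectionally versus DMSO.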
# [4] = ATG_DR4_LXR_CIS: Attagene CIS-FACTORIAL HepG2 Assay for human Liver X Receptor (LXR), DR4 submotif (AID 2282929); details: HepG2 Attagene DR4 cis-reporter, mRNA transcription; actives raise or lower the signal
# Method in brief: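 Fluorescence intensity of labelled reporter cDNA fragments, separated by capillary electrophoresis, gives the signal. HepG2 cells bearing cis-regulated reporter constructs were treated 24 h; activity fitted bidirectionally relative to DMSO negative control.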
# [5] = ATG_AP_1_CIS: Attagene CIS-FACTORIAL HepG2 Assay for human Activator Protein 1 (AP-1) (AID 2282931); details: HepG2 Attagene cis-factorial AP-1 reporter mRNA; actives raise or lower the signal
# Method in brief: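 Multiplexed HepG2 reporter assay, 24 h dosing. mRNA induction detected by RT-PCR plus capillary electrophoresis. Activity fitted in both directions against DMSO.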
# [6] = ATG_AP_2_CIS: Attagene CIS-FACTORIAL HepG2 Assay for human Activator Protein 2 (AP-2) (AID 2282932); details: HepG2 AP-2 cis-reporter, Attagene transcription factor profiling; actives raise or lower the signal
# Method in brief: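 Read-out: fluorescent reporter mRNA via RT-PCR and capillary electrophoresis, 24 h post-dose in transiently transfected HepG2. Endogenous factors drive cis-promoter reporters; gain or loss of signal fitted bidirectionally against DMSO.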
# [7] = ATG_BRE_CIS: Attagene CIS-FACTORIAL HepG2 Assay for human Bone Morphogenetic Protein (BMP) Response Element (BRE) (AID 2282933); details: HepG2 BMP response element reporter, Attagene transcription factor profiling; actives raise or lower the signal
# Method in brief: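 HepG2 cells transiently transfected with multiplexed cis-element reporter units were dosed with chemical for 24 h. Reporter mRNA was measured by RT-PCR with fluorescent labelling, HpaI digestion and capillary electrophoresis; bidirectional fitting relative to DMSO.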
# [8] = target: Retinoic acid receptor alpha (Homo sapiens) (UniProt P10276); assay: ATG_DR5_RAR_CIS: Attagene CIS-FACTORIAL HepG2 Assay for human Retinoic Acid Receptor Alpha (RARE), DR5 submotif (AID 2282934); details: HepG2 Attagene cis-factorial RARE DR5 reporter, mRNA; actives raise or lower the signal
# Method in brief: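 HepG2 cells transiently transfected with multiplexed reporter units; DR5 cis-element drives reporter through endogenous transcription factors. After 24 h dosing, reporter mRNA quantified by RT-PCR, fluorescent labeling, HpaI digestion and capillary electrophoresis; bidirectional fitting versus DMSO.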
# [9] = target: Transcription factor E2F1 (Homo sapiens) (UniProt Q01094); assay: ATG_E2F_CIS: Attagene CIS-FACTORIAL HepG2 Assay for human E2F Transcription Factor 1 (AID 2282935); details: HepG2 Attagene cis-reporter, E2F reporter RNA transcripts; actives raise or lower the signal
# Method in brief: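 Transient MRTU transfection of HepG2; 24 h compound exposure; RNA → oligo(dT) RT → PCR → FAM label → HpaI cut → CE fluorescence. Gain/loss of signal fit against DMSO.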
# [10] = ATG_E_Box_CIS: Attagene CIS-FACTORIAL HepG2 Assay for human Enhancer Box (E-box) (AID 2282936); details: HepG2 E-box cis-reporter transcription, actives raise or lower the signal
# Method in brief: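 Transiently transfected HepG2, endogenous TF-driven reporters, 24 h dosing. Readout: RT-PCR plus capillary electrophoresis of fluorescent reporter fragments. Gain or loss of signal fitted bidirectionally against DMSO baseline.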
# [11] = ATG_M_61_CIS: Attagene CIS-FACTORIAL HepG2 Assay for M61 Transcription Factor (Internal Marker) (AID 2282937); details: HepG2 Attagene CIS-FACTORIAL M61 internal marker reporter; actives raise or lower the signal
# Method in brief: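 Endogenous transcription factor activity in HepG2 is read through transiently transfected cis-element reporter units. After 24 h dosing, RNA undergoes reverse transcription, PCR and primer extension with 6-FAM before capillary electrophoresis; DMSO-referenced bidirectional fit.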
# [12] = ATG_EGR_CIS: Attagene CIS-FACTORIAL HepG2 Assay for human Early Growth Response 1 (EGR1) (AID 2282938); details: HepG2 Attagene CIS-FACTORIAL EGR reporter mRNA; actives raise or lower the signal
# Method in brief: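 Activity is taken as induction or loss of reporter mRNA versus DMSO, fitted bidirectionally. Transcripts from cis-regulated reporter units in transiently transfected HepG2 were measured after 24 h by RT-PCR with capillary electrophoresis.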
# [13] = ATG_M_19_CIS: Attagene CIS-FACTORIAL HepG2 Assay for M19 Transcription Factor (Internal Marker) (AID 2282939); details: HepG2 Attagene CIS-FACTORIAL M19 internal marker reporter; actives raise or lower the signal
# Method in brief: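 HepG2 cells transiently transfected with cis-regulated multiple reporter transcription units were dosed for 24 h; reporter mRNA was quantified by RT-PCR, 6-FAM primer-extension labelling, HpaI digestion and capillary electrophoresis, with bidirectional fitting against DMSO baseline.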
# [14] = ATG_Ets_CIS: Attagene CIS-FACTORIAL HepG2 Assay for human Erythroblast Transformation Specific (ETS) (AID 2282941); details: HepG2 ETS cis-reporter transcription, actives raise or lower the signal
# Method in brief: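 RT-PCR/capillary electrophoresis fluorescence read-out of reporter mRNA; HepG2 transient multi-reporter transfection; 24 h compound exposure; gain or loss of signal fitted bidirectionally relative to DMSO.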
# [15] = ATG_FoxO_CIS: Attagene CIS-FACTORIAL HepG2 Assay for human Forkhead box O (FoxO) (AID 2282943); details: HepG2 Attagene cis-reporter, FoxO element, mRNA; actives raise or lower the signal
# Method in brief: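 HepG2 cells transiently transfected with cis-element-driven reporter units report endogenous FoxO activity. After 24 h chemical exposure, reporter mRNA quantified by RT-PCR, fluorescent labeling, HpaI digestion and capillary electrophoresis; bidirectional fit versus DMSO.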
# [16] = ATG_GATA_CIS: Attagene CIS-FACTORIAL HepG2 Assay for human GATA Binding Protein (AID 2282944); details: HepG2 GATA cis-element reporter, Attagene multiplex mRNA; actives raise or lower the signal
# Method in brief: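 HepG2 cells transiently transfected with multiplexed cis-element reporter units reflecting endogenous transcription factor activity; reporter mRNA measured after 24 h dosing by RT-PCR, 6-FAM labeling, HpaI digestion and capillary electrophoresis. Bidirectional fitting versus DMSO baseline.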
# [17] = ATG_GLI_CIS: Attagene CIS-FACTORIAL HepG2 Assay for human Zinc Finger Protein GLI1 (AID 2282945); details: HepG2, Attagene cis-factorial reporter mRNA, GLI element; actives raise or lower the signal
# Method in brief: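 Transiently transfected HepG2 cells report endogenous transcription factor activity via cis-element-driven reporter units. After 24 h compound exposure, reporter mRNA was measured by RT-PCR with capillary electrophoresis; bidirectional fitting against DMSO baseline.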
# [18] = target: Aryl hydrocarbon receptor (Homo sapiens) (UniProt P35869); assay: ATG_Ahr_CIS: Attagene CIS-FACTORIAL HepG2 Assay for human Aryl Hydrocarbon Receptor (Ahr) (AID 2282930); details: HepG2 AhR cis-factorial reporter transcription; actives raise or lower the signal
# Method in brief: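 HepG2 cells transiently transfected with cis-element-driven multiplexed reporter units; endogenous AhR activity read as reporter mRNA 24 h after dosing, via RT-PCR, 6-FAM labelling, HpaI digestion and capillary electrophoresis. Bidirectional fit relative to DMSO.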
# [19] = ATG_ERE_CIS: Attagene CIS-FACTORIAL HepG2 Assay for Estrogen Response Element (ERE) (AID 2282940); details: HepG2 ERE cis-reporter, Attagene RNA transcript; actives raise or lower the signal
# Method in brief: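 HepG2 cells transiently transfected with cis-promoter-driven multiplexed reporter transcription units report endogenous TF activity. After 24 h compound exposure, reporter mRNA is quantified by RT-PCR with capillary electrophoresis fluorescence; bidirectional fitting versus DMSO baseline.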
# [20] = target: Hepatocyte nuclear factor 3-beta (Homo sapiens) (UniProt Q9Y261); assay: ATG_FoxA2_CIS: Attagene CIS-FACTORIAL HepG2 Assay for human Forkhead box A2 (FOXA2) (AID 2282942); details: HepG2 cis-reporter transcription factor activity, 24 h; actives raise or lower the signal
# Method in brief: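 Reporter transcript induction is measured by fluorescence after capillary electrophoresis of RT-PCR products from HepG2 cells exposed 24 h. Cis-regulated reporter units report endogenous factor activity; curves fitted both directions against DMSO.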
# Chain of CCAAT/enhancer-binding protein beta (Homo sapiens) (P17676 whole entry, looked up): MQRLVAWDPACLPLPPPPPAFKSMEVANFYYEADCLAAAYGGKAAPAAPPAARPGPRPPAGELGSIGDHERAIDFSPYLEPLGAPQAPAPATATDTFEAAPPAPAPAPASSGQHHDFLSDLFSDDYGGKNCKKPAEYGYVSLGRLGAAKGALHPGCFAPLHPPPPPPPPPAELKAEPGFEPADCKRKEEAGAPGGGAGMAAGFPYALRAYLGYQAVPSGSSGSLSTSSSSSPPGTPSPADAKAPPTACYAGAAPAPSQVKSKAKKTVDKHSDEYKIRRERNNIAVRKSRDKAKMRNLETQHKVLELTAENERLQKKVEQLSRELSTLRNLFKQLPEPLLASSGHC
# Chain of Transcription factor E2F1 (Homo sapiens) (Q01094 whole entry, looked up): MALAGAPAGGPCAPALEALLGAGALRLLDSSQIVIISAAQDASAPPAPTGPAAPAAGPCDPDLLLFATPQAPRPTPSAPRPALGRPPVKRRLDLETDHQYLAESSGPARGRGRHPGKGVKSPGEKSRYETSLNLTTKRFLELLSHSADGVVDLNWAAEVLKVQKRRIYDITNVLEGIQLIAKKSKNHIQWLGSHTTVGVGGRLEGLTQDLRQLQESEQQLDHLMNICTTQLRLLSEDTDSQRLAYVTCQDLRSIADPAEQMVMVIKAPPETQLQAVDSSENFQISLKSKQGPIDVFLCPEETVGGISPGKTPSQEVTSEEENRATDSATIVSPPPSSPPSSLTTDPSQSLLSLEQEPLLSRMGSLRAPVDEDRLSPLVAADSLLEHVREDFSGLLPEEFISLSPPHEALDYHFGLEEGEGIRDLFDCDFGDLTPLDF
# Chain of Retinoic acid receptor alpha (Homo sapiens) (P10276 whole entry, looked up): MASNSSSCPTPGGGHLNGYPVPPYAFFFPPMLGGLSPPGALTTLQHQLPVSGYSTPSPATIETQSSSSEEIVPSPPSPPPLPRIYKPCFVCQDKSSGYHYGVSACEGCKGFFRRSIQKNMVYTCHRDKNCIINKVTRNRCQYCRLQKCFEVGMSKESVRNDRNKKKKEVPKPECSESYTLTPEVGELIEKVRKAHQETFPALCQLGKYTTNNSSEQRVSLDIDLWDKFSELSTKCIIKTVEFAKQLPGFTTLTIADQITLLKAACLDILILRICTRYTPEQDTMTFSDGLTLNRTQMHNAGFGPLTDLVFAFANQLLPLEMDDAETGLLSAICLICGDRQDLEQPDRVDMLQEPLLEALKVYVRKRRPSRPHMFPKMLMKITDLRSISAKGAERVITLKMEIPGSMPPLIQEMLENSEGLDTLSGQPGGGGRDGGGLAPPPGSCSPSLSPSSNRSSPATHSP
# Chain of Aryl hydrocarbon receptor (Homo sapiens) (P35869 whole entry, looked up): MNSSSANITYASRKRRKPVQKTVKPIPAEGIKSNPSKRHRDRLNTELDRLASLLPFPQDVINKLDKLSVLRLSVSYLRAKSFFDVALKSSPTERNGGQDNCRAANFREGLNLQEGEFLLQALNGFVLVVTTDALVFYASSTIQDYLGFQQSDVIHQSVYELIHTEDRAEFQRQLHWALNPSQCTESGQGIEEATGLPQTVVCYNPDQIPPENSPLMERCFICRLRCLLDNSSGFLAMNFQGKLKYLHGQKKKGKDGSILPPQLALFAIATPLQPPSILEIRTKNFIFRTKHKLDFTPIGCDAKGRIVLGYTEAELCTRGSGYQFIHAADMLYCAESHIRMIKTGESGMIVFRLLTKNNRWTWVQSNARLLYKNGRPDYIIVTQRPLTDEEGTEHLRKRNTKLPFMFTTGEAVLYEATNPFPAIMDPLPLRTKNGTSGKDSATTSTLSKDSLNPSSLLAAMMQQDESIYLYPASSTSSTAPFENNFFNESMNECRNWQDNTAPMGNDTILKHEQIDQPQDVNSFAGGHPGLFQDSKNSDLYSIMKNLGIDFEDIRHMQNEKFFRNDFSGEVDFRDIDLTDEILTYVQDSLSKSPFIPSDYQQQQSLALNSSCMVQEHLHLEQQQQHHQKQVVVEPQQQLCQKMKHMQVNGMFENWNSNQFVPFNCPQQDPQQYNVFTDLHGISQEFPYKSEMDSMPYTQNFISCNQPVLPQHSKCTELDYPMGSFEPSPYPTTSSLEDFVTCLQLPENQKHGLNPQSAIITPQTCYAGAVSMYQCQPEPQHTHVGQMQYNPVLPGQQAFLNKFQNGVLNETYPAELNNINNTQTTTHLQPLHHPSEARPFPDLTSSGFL
# Chain of Hepatocyte nuclear factor 3-beta (Homo sapiens) (Q9Y261 whole entry, looked up): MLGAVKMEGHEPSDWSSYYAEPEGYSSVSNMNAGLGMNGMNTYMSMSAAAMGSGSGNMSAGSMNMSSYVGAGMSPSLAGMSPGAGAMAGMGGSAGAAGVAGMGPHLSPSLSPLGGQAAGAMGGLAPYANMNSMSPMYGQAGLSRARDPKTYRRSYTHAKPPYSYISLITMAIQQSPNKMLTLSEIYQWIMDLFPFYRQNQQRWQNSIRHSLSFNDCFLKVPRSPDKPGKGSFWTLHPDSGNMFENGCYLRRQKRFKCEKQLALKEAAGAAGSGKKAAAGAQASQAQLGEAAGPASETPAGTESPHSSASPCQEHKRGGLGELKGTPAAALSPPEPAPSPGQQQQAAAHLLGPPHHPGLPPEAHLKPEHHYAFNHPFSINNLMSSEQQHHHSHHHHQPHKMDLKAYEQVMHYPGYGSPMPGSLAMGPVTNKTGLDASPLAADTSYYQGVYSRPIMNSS
smiles,measurement,setting,value
CSc1nnc(C(C)(C)C)c(=O)n1N,outcome,[1],inactive
same,outcome,[2],inactive
same,outcome,[3],inactive
same,outcome,[4],inactive
same,outcome,[5],inactive
same,outcome,[6],inactive
same,outcome,[7],inactive
same,outcome,[8],inactive
same,outcome,[9],inactive
same,outcome,[10],inactive
same,outcome,[11],inactive
same,outcome,[12],inactive
same,outcome,[13],inactive
same,outcome,[14],inactive
same,outcome,[15],inactive
same,outcome,[16],inactive
same,outcome,[17],inactive
CNC(=O)Oc1cccc2c1OC(C)(C)O2,AC50,[1],50 µM (active)
same,AC50,[2],19.3 µM (active)
same,AC50,[3],35.9 µM (active)
same,outcome,[4],inactive
same,outcome,[18],inactive
same,AC50,[5],61 µM (active)
same,outcome,[6],inactive
same,AC50,[7],42 µM (active)
same,outcome,[9],inactive
same,outcome,[10],inactive
same,outcome,[11],inactive
same,outcome,[12],inactive
same,outcome,[13],inactive
same,AC50,[19],29.5 µM (active)
same,AC50,[14],75.9 µM (active)
same,outcome,[15],inactive
same,outcome,[16],inactive
same,outcome,[17],inactive
Cc1nn(-c2cc(NS(C)(=O)=O)c(Cl)cc2Cl)c(=O)n1C(F)F,outcome,[1],inactive
same,outcome,[2],inactive
same,outcome,[3],inactive
same,outcome,[4],inactive
same,outcome,[18],inactive
same,outcome,[5],inactive
same,outcome,[6],inactive
same,outcome,[9],inactive
same,outcome,[10],inactive
same,outcome,[11],inactive
same,outcome,[12],inactive
same,outcome,[13],inactive
same,outcome,[14],inactive
same,outcome,[20],inactive
same,outcome,[15],inactive
same,outcome,[16],inactive
same,outcome,[17],inactive
CCC(=O)Nc1ccc(Cl)c(Cl)c1,outcome,[1],inactive
same,outcome,[2],inactive
same,AC50,[3],22.9 µM (active)
same,outcome,[4],inactive
same,outcome,[18],inactive
same,outcome,[5],inactive
same,outcome,[6],inactive
same,outcome,[7],inactive
same,outcome,[8],inactive
same,outcome,[9],inactive
same,outcome,[10],inactive
same,outcome,[11],inactive
same,outcome,[12],inactive
same,outcome,[13],inactive
same,outcome,[14],inactive
same,outcome,[15],inactive
same,outcome,[16],inactive
same,outcome,[17],inactive
CN(C)NC(=O)CCC(=O)O,outcome,[1],inactive
same,outcome,[2],inactive
same,outcome,[3],inactive
same,outcome,[4],inactive
same,outcome,[18],inactive
same,outcome,[5],inactive
same,outcome,[6],inactive
same,outcome,[8],inactive
same,outcome,[9],inactive
same,outcome,[10],inactive
same,outcome,[11],inactive
same,outcome,[12],inactive
same,outcome,[13],inactive
same,outcome,[14],inactive
same,outcome,[15],inactive
same,outcome,[16],inactive
same,outcome,[17],inactive
C[N+]1(C)CCCCC1,outcome,[1],inactive
same,outcome,[2],inactive
same,outcome,[3],inactive
same,outcome,[18],inactive
same,outcome,[5],inactive
same,outcome,[6],inactive
same,outcome,[8],inactive
same,outcome,[9],inactive
same,outcome,[10],inactive
same,outcome,[11],inactive
same,outcome,[12],inactive
same,outcome,[13],inactive
same,outcome,[14],inactive
same,outcome,[20],inactive
same,outcome,[15],inactive
same,outcome,[16],inactive
same,outcome,[17],inactive
CC(=NC#N)N(C)Cc1ccc(Cl)nc1,outcome,[1],inactive
same,outcome,[2],inactive
same,outcome,[3],inactive
same,outcome,[18],inactive
same,outcome,[5],inactive
same,outcome,[6],inactive
same,outcome,[8],inactive
same,outcome,[9],inactive
same,outcome,[10],inactive
same,outcome,[11],inactive
same,outcome,[12],inactive
same,outcome,[13],inactive
same,outcome,[14],inactive
same,outcome,[20],inactive
same,outcome,[15],inactive
same,outcome,[16],inactive
same,outcome,[17],inactive
